Measured values from PubChem BioAssay AID504766 (The Scripps Research Institute Molecular Screening Center, 2011).
Values joined by “and” are separate entries in the source; they are usually repeats but may differ in a detail not shown here. Equal values may be shown once. Among all 340,000 compounds or so, about 3,400 (1%) were called active.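 How the source made its calls: active means inhibition above the mean over all tested compounds plus 3 SD (cut at about 4.2% in these data); inactive means the rest.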 Only a selection was taken, and actives are over-represented in it overall.

These compounds were tested against Nuclear receptor subfamily 0 group B member 1 (Homo sapiens) (UniProt P51843) (assay: relief of DAX1 transcriptional repression – cell-based, HEK293, Gal4-DAX1, luciferase luminescence, primary screen (AID 504766;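 further: 0% = DAX1-transfected cells with DMSO and 100% = empty-vector control cells with DMSO; inhibition shows as a rise in luminescence from relieved DAX1 repression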)). Details: HEK293 Gal4-DAX1 luciferase reporter, at 6.75 µM, stronger effect = higher value.
Nuclear receptor subfamily 0 group B member 1 (Homo sapiens), sequence (P51843 207-470 limits assumed): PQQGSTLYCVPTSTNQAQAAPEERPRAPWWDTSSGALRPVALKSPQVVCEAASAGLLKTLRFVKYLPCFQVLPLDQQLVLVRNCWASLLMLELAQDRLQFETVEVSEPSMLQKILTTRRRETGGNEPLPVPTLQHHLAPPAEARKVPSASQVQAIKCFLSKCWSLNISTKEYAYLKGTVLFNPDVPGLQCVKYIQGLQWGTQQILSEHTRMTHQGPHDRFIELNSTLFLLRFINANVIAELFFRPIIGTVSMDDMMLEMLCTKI

Row | Structure (SMILES) | inhibition
1 | Cc1ccccc1NC(=O)Cc1nc(COC(=O)C(C)(C)Oc2ccc(Cl)cc2)cs1 | -0.05% (inactive)
2 | O=[N+]([O-])c1cc(Cl)cc(/C=N/NC(=S)Nc2cc(S(=O)(=O)N3CCOCC3)ccc2Cl)c1O | 4.75% (active)
3 | O=S(=O)(Nc1ccc(-n2cnnn2)cc1)c1ccc(Cl)cc1 | 0.55% (inactive)
4 | CCOC(=O)C1=C(C)c2ccccc2OC1(C)C(=O)OCC (stereo unspecified) | 0.33% (inactive)
5 | CC1(C)CC(=O)C=C(c2ccc(COC(=O)c3cc(F)cc(F)c3)cc2)C1=O | -0.88% (inactive)
6 | O=C(O)C1CCCN1c1nc(Cl)ccc1[N+](=O)[O-] (stereo unspecified) | -0.69% (inactive)
7 | N#CCSc1ccccc1NC(=O)CN1C(=O)NC(CCc2ccccc2)C1=O (stereo unspecified) | 2.57% (inactive)
8 | CCn1c(SCC(=O)NC2CC2)nnc1-c1ccccc1OC | 1.22% (inactive)
9 | O=C(CN1C(=O)NC2(CCCC2)C1=O)NCC1CCCO1 (stereo unspecified) | 10.2% (active)
10 | CC1CCC2(CC1)NC(=O)N(CC(=O)NCc1ccco1)C2=O (stereo unspecified) | 3.52% (inactive)
11 | O=C(NC1CCCCC1)c1cc(C2CC2)on1 | 1.17% (inactive)
12 | O=C(c1ccc(CS(=O)Cc2ccccc2Cl)o1)N1CCN(c2ccccc2)CC1 (stereo unspecified) | 0.5% (inactive)
13 | CNS(=O)(=O)c1ccc(NC(=O)C2CC(=O)N(c3ccc(Cl)cc3)C2)cc1 (stereo unspecified) | 4.35% (active)
14 | COc1cccc(/C=C2\SC(=S)N(CCCC(=O)N3CCOCC3)C2=O)c1 | -0.53% (inactive)
15 | C[C@@H]1CN([C@H](C)CO)S(=O)(=O)c2ccc(C#C[C@@H](C)O)cc2O[C@@H]1CN(C)Cc1ccc(-c2ccccc2)cc1 | -0.61% (inactive)
16 | O=C(Nc1ncccc1O)c1ccc(C(=O)c2ccccc2)cc1 | 10.6% (active)
17 | COc1ccc(Cl)cc1C(=O)Nc1ccc(N(C)C(C)=O)cc1 | -0.13% (inactive)
18 | O=C1OCCC1=COCCCCOC=C1CCOC1=O | -0.66% (inactive)
19 | C#CCN(C[C@@H]1[C@@H](OC(=O)NC2CC2)[C@@H](OC(=O)NC2CC2)Cn2c(=O)ccc(=O)n21)S(=O)(=O)c1ccc(C)cc1 | -0.06% (inactive)

Row | Structure (SMILES) | inhibition
20 | COC(=O)C1=C(C)N(C)C(C)=C(C(=O)OC)C1c1cccc(Br)c1 | -0.19% (inactive)
21 | Cc1cc(C)c2cc(C#N)c(N3CCNCC3)nc2c1 | 0.35% (inactive)
22 | COC(=O)[C@H]1C[C@H](OC(=O)NCc2ccccc2)[C@@]2(O)CN(S(=O)(=O)c3ccc(C)cc3)CC2[C@H]1C(=O)OC (stereo partly specified) | 0.61% (inactive)
23 | O=S(=O)(c1ccc2c(c1)OCCO2)N1CCc2ccccc21 | 0.28% (inactive)
24 | Cc1cccc(C)c1NC(=O)CNC(=O)c1ccc(N2CCOCC2)c([N+](=O)[O-])c1 | 0.52% (inactive)
25 | C[C@@H]1CN([C@H](C)CO)C(=O)CCCn2nncc2CO[C@@H]1CN(C)S(=O)(=O)c1cccc(C#N)c1 | 2.66% (inactive)
26 | Cc1ccc2cccc([N+](=O)[O-])c2n1 | 0.58% (inactive)
27 | COc1ccc(CNC(=O)C2CCC(CNc3c(N4CCOCC4)c(=O)c3=O)CC2)cc1 (stereo unspecified) | -0.15% (inactive) and -0.24% (inactive)
28 | COc1ccc(-n2c(-c3ccc(Cl)cc3)n[nH]c2=S)c(OC)c1 | 0.25% (inactive)
29 | COc1ccc(N2CCN(C(=O)C3CCN(C(=O)c4ccccc4Cl)CC3)CC2)cc1 | -0.89% (inactive)
30 | COc1cc2[nH]c(=S)n(Cc3ccc(F)cc3)c(=O)c2cc1OC | -0.72% (inactive)
31 | CCn1c(CN2C(=O)CSc3ccccc32)n[nH]c1=S | 7.22% (active)
32 | O=C(CN1CCCC1)Nc1sc2c(c1C(=O)Nc1ccccc1)CCCC2 | 1.85% (inactive)
33 | CCOC(=O)/C(C#N)=C\c1c(C)cc(C)c(COC(C)=O)c1C | 5.6% (active)
34 | O=C(CSc1nnc(SCc2ccc(F)cc2)s1)Nc1ccc(C(=O)O)cc1 | -0.63% (inactive)
35 | c1c2c(cc3sc(N4CCCCC4)nc13)OCCO2 | -5.28% (inactive)
36 | O=C(OCc1ccccc1)N1CCC2CC1c1cc(N3CCN(S(=O)(=O)c4cc(Cl)cc(Cl)c4)CC3)ccc12 (stereo unspecified) | 1.86% (inactive)
37 | Cc1c(NC(=O)COC(=O)/C=C/c2cccc(F)c2)c(=O)n(-c2ccccc2)n1C | -0.66% (inactive)
38 | C[C@H]1Cn2cnc(C(=O)N[C@H](C)c3ccccc3)c2C(=O)N1 | 1.52% (inactive)

Row | Structure (SMILES) | inhibition
39 | CC(C)NC(=S)NN=C1CCCCCCCCCCC1 | -0.27% (inactive)
40 | CCOc1ccc(CCNC(=O)COC(=O)c2ccc(C)c(S(=O)(=O)N3CCOCC3)c2)cc1OCC | -0.65% (inactive)
41 | CCOc1ccc2sc(NS(=O)(=O)c3ccc(N)cc3)nc2c1 | 2.57% (inactive)
42 | O=C(CCC(=O)N1CCN(S(=O)(=O)c2ccccc2)CC1)NC1CCCc2ccccc21 (stereo unspecified) | 0.76% (inactive)
43 | Cc1cc2ccccc2n1CCNC(=O)COc1ccc2ccccc2c1 | -0.5% (inactive)
44 | N/C(=N\OS(=O)(=O)c1cccc([N+](=O)[O-])c1)c1ccncc1 | 4.92% (active)
45 | O=C(C1CCCO1)N1CCN(C(=O)C23CC4CC(CC(C4)C2)C3)CC1 (stereo unspecified) | -0.78% (inactive)
46 | Cc1ccc(NC(=O)CN2CCC(C(N)=O)CC2)cc1[N+](=O)[O-] | 0.4% (inactive)
47 | O=C(Nc1ccc2nccnc2c1)c1ccco1 | 5.48% (active)
48 | COc1cccc(-c2nn(C)c3sc(C(=O)N4CCN(c5ccccc5)CC4)cc23)c1 | -1.01% (inactive)
49 | CC(=O)OCCC(C)C | 5.92% (active)
50 | CC(C)(C)NC(=O)C(=O)NN=C1CCCCCCC1 | 6.84% (active)
51 | N#Cc1c(NC(=O)C2CC(Cl)=CCC2C(=O)O)sc2c1CCCCC2 (stereo unspecified) | -0.39% (inactive)
52 | CN1OC[C@@H]2CN(C(=O)c3ccc(-c4ccccc4)cc3)[C@H](c3ccc(-c4cccc(F)c4)cc3)C[C@@H]21 | -0.68% (inactive)
53 | CCCOC(=O)c1[nH]c2c(c1C)C(=O)CC(c1cccs1)C2 (stereo unspecified) | 1.32% (inactive)
54 | CCc1ccccc1NC(=O)CN(c1ccc(OC)cc1OC)S(=O)(=O)c1ccccc1[N+](=O)[O-] | 5.44% (active)
55 | Cc1cccc(OCC(=O)Nc2ccc(C(=O)O)cc2NC(=O)COc2cccc(C)c2)c1 | 0.91% (inactive)
56 | O=C(CCc1ccc(S(=O)(=O)N2CCOCC2)cc1)NN=C1CCCCCCC1 | 0% (inactive)
